Reference: the supplement of paper PMC8728848
This excerpt belongs to a sample that is enriched for the strongest signals.

Tests used:
Experiment in all cases: glycan array binding signal (z-score within array); higher = stronger binding
Conditions in all cases: glycan notation: IUPAC condensed, linker removed
[1] = target: Fuc(a1-2)Gal(b1-3)GlcNAc(b1-2)Man(a1-3)[Fuc(a1-2)Gal(b1-3)GlcNAc(b1-2)Man(a1-6)]Man(b1-4)GlcNAc(b1-4)[Fuc(a1-6)]GlcNAc
Summary of the method: (§1)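 Columns mapping to the same glycan were averaged after glycan names were converted to IUPAC-condensed notation. The data come from 3228 arrays in the Consortium for Functional Glycomics database, limited to those with an available protein sequence. Binding is reported as a within-array Z-score averaged across arrays of one protein sequence and across linkers.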

Fuc(a1-2)Gal(b1-4)Glc6S = target: Fuc(a1-2)Gal(b1-4)Glc6S
Summary of the method: as §1

[2] = target: Fuc(a1-2)Gal(b1-4)GlcNAc(b1-3)Gal(b1-4)GlcNAc(b1-3)Gal(b1-4)GlcNAc
Summary of the method: as §1

[3] = target: Fuc(a1-2)Gal(b1-4)GlcNAc6S
Summary of the method: as §1

[4] = target: Fuc(a1-2)Gal(b1-4)[Fuc(a1-3)]GlcNAc
Summary of the method: as §1

[5] = target: Fuc(a1-2)Gal(b1-4)[Fuc(a1-3)]GlcNAc(b1-3)Gal(b1-4)[Fuc(a1-3)]GlcNAc(b1-3)Gal(b1-4)[Fuc(a1-3)]GlcNAc
Summary of the method: as §1

[6] = target: Fuc(a1-2)Gal6S(b1-4)GlcNAc
Summary of the method: as §1

[7] = target: Fuc(a1-2)[Gal(a1-3)]Gal(b1-3)GlcNAc(b1-2)Man(a1-3)[Fuc(a1-2)[Gal(a1-3)]Gal(b1-3)GlcNAc(b1-2)Man(a1-6)]Man(b1-4)GlcNAc(b1-4)GlcNAc
Summary of the method: as §1

Fuc(a1-3)GlcNAc = target: Fuc(a1-3)GlcNAc
Summary of the method: as §1

[8] = target: Fuc(a1-3)[Gal3S(b1-4)]GlcNAc
Summary of the method: as §1

Fuc(a1-4)GlcNAc = target: Fuc(a1-4)GlcNAc
Summary of the method: as §1

[9] = target: Gal(a1-3)Gal(b1-4)[Fuc(a1-3)]GalNAc
Summary of the method: as §1

Gal(a1-4)GlcNAc = target: Gal(a1-4)GlcNAc
Summary of the method: as §1

[10] = target: Gal(b1-3)GlcNAc(b1-3)Gal(b1-4)[Fuc(a1-3)]GlcNAc(b1-6)[Gal(b1-3)GlcNAc(b1-3)]Gal(b1-4)Glc
Summary of the method: as §1

[11] = target: Gal(b1-3)GlcNAc(b1-3)GalNAc
Summary of the method: as §1

[12] = target: Gal(b1-3)[GlcNAc(b1-6)]GlcNAc
Summary of the method: as §1

[13] = target: Gal(b1-4)GlcNAc(b1-2)[Gal(b1-4)GlcNAc(b1-4)]Man(a1-3)[GlcNAc(b1-4)][Gal(b1-4)GlcNAc(b1-2)Man(a1-6)]Man(b1-4)GlcNAc(b1-4)GlcNAc
Summary of the method: as §1

[14] = target: Gal(b1-4)GlcNAc(b1-3)Gal(b1-4)[Fuc(a1-3)GlcNAc(b1-6)]Gal(b1-4)Glc
Summary of the method: as §1

Glc(b1-4)Glc = target: Glc(b1-4)Glc
Summary of the method: as §1

[15] = target: GlcNAc(a1-3)Gal(b1-4)GlcNAc
Summary of the method: as §1

GlcNAc(b1-3)Gal = target: GlcNAc(b1-3)Gal
Summary of the method: as §1

[16] = target: GlcNAc(b1-3)Gal(b1-3)GalNAc
Summary of the method: as §1

[17] = target: GlcNAc(b1-3)[GlcNAc(b1-6)]Gal(b1-4)GlcNAc
Summary of the method: as §1

[18] = target: GlcNAc(b1-3)[GlcNAc(b1-6)]GlcNAc(b1-4)GlcNAc
Summary of the method: as §1

[19] = target: GlcNAc(b1-4)Gal(b1-4)GlcNAc
Summary of the method: as §1

[20] = target: GlcNAc6S(b1-3)Gal(b1-4)GlcNAc
Summary of the method: as §1

[21] = target: Neu5Ac(a2-3)Gal(b1-3)GlcNAc6S
Summary of the method: as §1

[22] = target: Neu5Ac(a2-3)Gal(b1-3)[Fuc(a1-4)]GlcNAc
Summary of the method: as §1

[23] = target: Neu5Ac(a2-3)Gal(b1-4)GlcNAc(b1-6)[Gal(b1-3)]GalNAc
Summary of the method: as §1

[24] = target: Neu5Ac(a2-3)Gal6S(b1-4)GlcNAc
Summary of the method: as §1

Neu5Ac(a2-3)GalNAc = target: Neu5Ac(a2-3)GalNAc
Summary of the method: as §1

[25] = target: Neu5Ac(a2-3)[Neu5Ac(a2-6)]GalNAc
Summary of the method: as §1

[26] = target: Neu5Ac(a2-6)Gal(b1-4)GlcNAc(b1-2)Man(a1-6)[GlcNAc(b1-2)Man(a1-3)]Man(b1-4)GlcNAc(b1-4)GlcNAc
Summary of the method: as §1

[27] = target: Neu5Ac(a2-8)Neu5Ac(a2-3)[GalNAc(b1-4)]Gal(b1-4)Glc
Summary of the method: as §1

[28] = target: Neu5Ac(a2-8)Neu5Ac(a2-8)Neu5Ac
Summary of the method: as §1

B1: AAL (Aleuria aurantia), P18891 (protein)
chain: PTEFLYTSKIAAISWAATGGRQQRVYFQDLNGKIREAQRGGDNPWTGGSSQNVIGEAKLFSPLAAVTWKSAQGIQIRVYCVNKDNILSEFVYDGSKWITGQLGSVGVKVGSNSKLAALQWGGSESAPPNIRVYYQKSNGSGSSIHEYVWSGKWTAGASFGSTVPGTGIGATAIGPGRLRIYYQATDNKIREHCWDSNSWYVGGFSASASAGVSIAAISWGSTPNIRVYWQKGREELYEAAYGGSWNTPGQIKDASRPTPSLPDTFIAANSSGNIDISVFFQASGVSLQQWQWISGKGWSIGAVVPTGTPAGW
glycan array binding signal (z-score) [1]: -0.012
glycan array binding signal (z-score) (Fuc(a1-2)Gal(b1-4)Glc6S): 3.52
glycan array binding signal (z-score) [2]: 3.03
glycan array binding signal (z-score) [3]: 2.6
glycan array binding signal (z-score) [4]: 2.51
glycan array binding signal (z-score) [5]: 2.68
glycan array binding signal (z-score) [6]: 2.6
glycan array binding signal (z-score) [7]: -0.407
glycan array binding signal (z-score) (Fuc(a1-3)GlcNAc): 2.85
glycan array binding signal (z-score) [8]: 1.76
glycan array binding signal (z-score) (Fuc(a1-4)GlcNAc): 1.99
glycan array binding signal (z-score) [9]: 2.52
glycan array binding signal (z-score) (Gal(a1-4)GlcNAc): -0.498
glycan array binding signal (z-score) [10]: 0.584
glycan array binding signal (z-score) [11]: -0.414
glycan array binding signal (z-score) [12]: -0.62
glycan array binding signal (z-score) [13]: -0.348
glycan array binding signal (z-score) [14]: 0.521
glycan array binding signal (z-score) (Glc(b1-4)Glc): -0.525
glycan array binding signal (z-score) [15]: -0.512
glycan array binding signal (z-score) (GlcNAc(b1-3)Gal): -0.501
glycan array binding signal (z-score) [16]: -0.515
glycan array binding signal (z-score) [17]: -0.514
glycan array binding signal (z-score) [18]: -0.567
glycan array binding signal (z-score) [19]: -0.525
glycan array binding signal (z-score) [20]: -0.391
glycan array binding signal (z-score) [21]: -0.493
glycan array binding signal (z-score) [22]: 1.33
glycan array binding signal (z-score) [23]: -0.444
glycan array binding signal (z-score) [24]: 1.5
glycan array binding signal (z-score) (Neu5Ac(a2-3)GalNAc): -0.531
glycan array binding signal (z-score) [25]: -0.551
glycan array binding signal (z-score) [26]: -0.423
glycan array binding signal (z-score) [27]: -0.499
glycan array binding signal (z-score) [28]: -0.526
